From PubChem BioAssay
Shown are actives, neighbours in structure and some others; about 19% of the full set was active somewhere.
TGFb SMAD3 inh – blocks TGF-b signaling; HepG2 CAGA-GFP TGF-b/SMAD3 reporter, GFP fluorescence, 18 h; TGF-beta stimulated, 500 pg/mL final; AID 588855; Potency, µM (highest dose often 46.1 µM), inactives show at the top dose activity, negative = inhibition, hits mostly inhibitors; hit rate 1.2% among 410,000; further: potency means the concentration at half of the fitted maximal effect; on the % scale 0 is the no-effect control and ±100 the full control effect; nearly all actives have a fitted effect of over 65% in size
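HEPG2 CAGA-GFP, 1000 cells/well; 2 h settle, 37 C; cpd via pin tool; TGF-b 500 pg/mL final; 18 h, 37 C; GFP imaging ex488/em500-530; %Activity normalised to -TGF-b and +DMSO controls; CRC fit, curve class.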
HepG2 viability – HepG2 cytotoxicity, counter-screen for TGF-b inhibitors. HepG2 CAGA-GFP viability, ATP luminescence, 18 h. Potency, µM (top dose mostly 46.1 µM), for the others: at the highest dose activity change, negative = cytotoxicity, hits mostly cytotoxic. hit rate 0.76% among 410,000; further: potency means the concentration at half of the fitted maximal effect
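CellTiter-Glo luminescence gave cytotoxicity after 18 hours at 37 degrees C. The cells were HepG2 CAGA-GFP in 1% FBS DMEM, stimulated with 500 pg/mL TGF-beta after compound addition. %Activity was normalised to no-cell wells (complete cell-killing) and DMSO (no toxicity), and curves were fitted and classified.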
TDP1 cell CPT – growth inhibition of DT40 Tdp1-/-;hTDP1 cells with camptothecin (screen for TDP1 inhibitors); chicken DT40 Tdp1-/-;hTDP1 cells + 20 nM CPT, ATP luminescence, 48 h; Potency, µM (highest dose often 46.2 µM), without a hit: at the highest dose activity change, negative = growth inhibition, usual class: inhibitors; hit rate 12% among 420,000; AID 686979; further: potency means the concentration at half of the fitted maximal effect; on the % scale 0 is the no-effect control and ±100 the full control effect; nearly all actives have a fitted effect of over 55% in size
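Chicken DT40 Tdp1-/- cells complemented with human TDP1, 400 cells/well, exposed to compounds plus 20 nM camptothecin for at least 48 h at 37 C; viability read as ATP content by CellTiter-Glo luminescence.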
TDP1 inh – blocks human tyrosyl-DNA phosphodiesterase 1; Q9NUW8; recombinant TDP1, AlphaScreen DNA substrate cleavage; Potency, µM (highest dose often 130 µM), for the others: at the top dose activity change, negative = inhibition, hits mostly inhibitors; hit rate 0.28% among 350,000; further: potency means the concentration at half of the fitted maximal effect; on the % scale 0 is the no-effect control and ±100 the full control effect; nearly all actives have a fitted effect of over 40% in size
Target sequence (Q9NUW8 whole entry, looked up): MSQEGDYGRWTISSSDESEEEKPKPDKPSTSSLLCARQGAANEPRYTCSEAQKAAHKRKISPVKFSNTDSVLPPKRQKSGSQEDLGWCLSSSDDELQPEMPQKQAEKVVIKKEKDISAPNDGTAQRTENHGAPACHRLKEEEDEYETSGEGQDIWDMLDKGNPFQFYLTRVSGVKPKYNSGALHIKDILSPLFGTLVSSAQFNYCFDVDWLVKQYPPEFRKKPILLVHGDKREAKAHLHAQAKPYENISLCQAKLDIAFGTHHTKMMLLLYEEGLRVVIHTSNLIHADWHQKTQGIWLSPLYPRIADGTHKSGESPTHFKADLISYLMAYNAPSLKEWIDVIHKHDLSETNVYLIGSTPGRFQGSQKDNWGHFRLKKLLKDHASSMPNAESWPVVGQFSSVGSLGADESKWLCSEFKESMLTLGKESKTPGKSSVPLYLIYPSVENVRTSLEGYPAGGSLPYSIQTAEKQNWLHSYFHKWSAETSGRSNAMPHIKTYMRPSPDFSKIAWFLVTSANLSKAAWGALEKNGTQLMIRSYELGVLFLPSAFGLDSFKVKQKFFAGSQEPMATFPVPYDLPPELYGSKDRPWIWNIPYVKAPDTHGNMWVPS
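Recombinant human Tdp1 (E. coli-expressed, 1 nM final) preincubated with compounds 15 min at room temperature, then 5'-biotin/3'-phosphotyrosine-FITC DNA substrate (15 nM final) added for 5 min. AlphaScreen beads (10 ug/ml final) added 10 min; cleavage lowers signal.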
DT40 TDP1 no CPT – qHTS for Inhibitors of human tyrosyl-DNA phosphodiesterase 1 (TDP1): qHTS in cells in absence of CPT | DT40 Tdp1-/- hTDP1 cells, no CPT, ATP luminescence, 48 h | Potency, µM (titrated, usually from 46.2 µM), for the others: top-dose activity change, negative = growth inhibition, most hits filed as inhibitors | hit rate 15% among 420,000; further: potency means the concentration at half of the fitted maximal effect; on the % scale 0 is the no-effect control and ±100 the full control effect; nearly all actives have a fitted effect of over 55% in size
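DT40 Tdp1-/-;hTDP1 cells, no CPT (DMSO vehicle only), 400 cells/well; compounds pin-transferred; ≥48 hr, 37 °C; CellTiter-Glo 30 min RT dark, luminescence read.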
IL1B secr inh – blocks inflammasome-driven IL-1 beta release; THP-1 LPS/ATP IL-1B secretion, AlphaLISA, 16 h; hits give low values; AID 743279; hit rate 4.7% among 360,000; activity change, % at 57.5 µM; in the data active means activity change below about -50%; inconclusive means mostly about -30% to -49%; further: on the % scale 0 is the no-effect control and ±100 the full control effect
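Secreted IL-1B measured by AlphaLISA bead assay after 16 h compound exposure of THP-1 cells; compounds (final up to 57.5 uM) added 1 h before LPS (250 ng/mL) and ATP (1.25 mM) stimulation; lower signal means less secretion.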
* hit, by the source's call; u = inconclusive; x = not tested or not shown; [ ] = remark or other dose. Unless noted, the call rests on the fitted dose curve; in most records, active means well fitted curve in the direction sought with a large enough effect; inconclusive means small, poorly fitted or top-dose-only effect, or another doubt; inactive means no such curve, though single readings can be large; an effect the other way counts as inactive or inconclusive.

SMILES	TGFb SMAD3 inh	HepG2 viability	TDP1 cell CPT	TDP1 inh	DT40 TDP1 no CPT	IL1B secr inh
Cc1c(C(=O)NCc2cccc(C(F)(F)F)c2)sc(=O)n1Cc1ccccc1F	u	-17%	u	x	26µM*	-3
COc1ccc(C2CC(=O)N(CC(=O)Nc3cccc(C)c3C)c3ccccc3S2)cc1OC (centres undefined)	-1%	-4%	x	4%	x	x
CCC(C)NCCOCCOc1ccc(Cl)cc1Br (centres undefined)	-24%	13%	u	u	u	-80*
COc1ccc(CCNC(=O)c2cnc3sc(N4CCC(C)CC4)nn3c2=O)cc1OC	-10%	-17%	2.6µM*	3%	3.7µM*	x
O=C(NCC(c1cccnc1)N1CCN(c2ccccc2F)CC1)OCc1ccccc1 (centres undefined)	-15%	-28%	u	2%	18µM*	-18
O=C(Nc1cccnc1)c1ccccc1F	-3%	-11%	-3%	1%	1%	-14
CCCCC(=O)N(C)c1c(CC)nc2c(OCCOC)cccn12	u	-13%	-14%	x	0%	-2
CCOc1ccc(NC(=O)C2CCN(S(=O)(=O)c3c(C)noc3/C=C/c3ccco3)CC2)cc1	u	-21%	-18%	-5%	u	x
Cc1cccc(NC(=O)C2CCN(S(=O)(=O)c3cccc4nsnc34)CC2)c1C	0%	-11%	-25%	0%	-19%	x
COc1ccc(S(=O)(=O)N(CCCN2CCCC2=O)Cc2cc3c(C)cc(C)cc3[nH]c2=O)cc1	1%	5%	u	8%	u	-54*
O=C(NCC(c1ccccc1)c1ccccc1)c1nn(-c2ccccc2Cl)nc1CO	-13%	-16%	u	-5%	23µM*	x
O=C(NC1CCCCC1)N1CCN(c2nc(-c3ccccc3)cs2)CC1	u	-24%	u	-3%	26µM*	-64*
Cc1nc(SCC(=O)Nc2ccccc2F)[nH]c(=O)c1Cc1ccccc1	x	3%	-1%	5%	u	x
COc1cc(C(=O)NCCNc2nc3c(C)c(C)ccc3cc2C#N)cc(OC)c1OC	-16%	-26%	-2%	x	-15%	-24
CC(C)Oc1ccc(-c2nc(-c3cccnc3)no2)cc1	28%	-24%	u	x	u	x
O=C(CNS(=O)(=O)c1cccs1)NCCc1ccc(Cl)cc1	17%	2%	2%	1%	-9%	0
COc1ccc2[nH]c(=O)c(CN(CCO)S(=O)(=O)c3ccc(C)cc3)cc2c1	2%	-11%	-16%	5%	u	0
Cn1cc(C(=O)O)c(=O)c2cc(S(=O)(=O)N3CCCCC3)ccc21	1%	-77%	-22%	13%	u	x
COc1ccccc1-c1ccc(C(=O)N(C)CC2COCCO2)c(N2CCN(c3ccccc3F)CC2)n1 (centres undefined)	x	x	-8%	x	-9%	x
Cc1cc(C)c2c(CC(=O)Nc3c(C(=O)c4ccc(F)cc4)oc4ccccc34)coc2c1	1%	-1%	-2%	-2%	-2%	x
Cc1cccc(N2CCN(S(=O)(=O)c3cn(C)c(C)n3)CC2)c1C	1%	-24%	-21%	2%	-24%	x
NC(=S)N/N=C/c1c(O)c(Br)cc2oc3c(c12)CCCC3	u	-4%	5.2µM*	5%	5.2µM*	21
CC1(C)CC(=O)C=C(/C=C/c2ccccc2)C1	3%	-6%	23µM*	0%	-16%	-23
COc1ccc(OCC(O)CN2CCN(c3ccc(Cl)cc3)CC2)cc1 (centres undefined)	-14%	1%	-24%	1%	u	15
O=C(COc1ccccc1F)Nc1ccc2nc(SCC(=O)N3CCc4ccccc43)sc2c1	-14%	4%	7.3µM*	5%	5.2µM*	x
SMILES	TGFb SMAD3 inh	HepG2 viability	TDP1 cell CPT	TDP1 inh	DT40 TDP1 no CPT	IL1B secr inh
CC(=O)Nc1cc(-c2ccc(S(C)(=O)=O)cc2)cn2c(-c3ccc(F)c(Cl)c3)cnc12	u	-2%	18µM*	x	16µM*	u
CN1CCN(C(=O)C[C@@H]2C[C@H]3c4cc(NC(=O)c5cccnc5)ccc4O[C@H]3[C@H](CO)O2)CC1	2%	8%	-22%	x	-14%	22
COc1cc2c(cc1OC)CN(c1nc(CN3CCOCC3)nc3sc4c(c13)CCC(C)C4)CC2 (centres undefined)	u	-30%	12µM*	11%	15µM*	-68*
COc1ccc(CCNC(=O)c2c(C)oc3ncn(CC(C)C)c(=O)c23)cc1OC	17%	-5%	-15%	5%	u	x
C/C(=C\C(=S)Nc1ccccc1)Nc1ccc2ccccc2c1	u	-42%	18µM*	-3%	u	10
CCOC(=O)C1CCN(C2=NC(=O)/C(=C/c3ccc(OC)c(OC)c3)S2)CC1	-1%	-23%	-14%	x	u	-18
CC#CCC(C)[C@H](O)/C=C/[C@@H]1[C@H]2c3cccc(CCCC(=O)O)c3O[C@H]2C[C@H]1O (some centres undefined)	x	x	3%	x	3%	x
COc1ccccc1-c1ccnc(-n2ncc(C(=O)NCc3cccnc3)c2C)n1	x	x	27%[9.04 µM]	x	-14%	x
C/C=C/C1=Cc2ccccc2C(C(C(=O)OC)C(=O)OC)N1C(=O)OC (centres undefined)	x	x	x	1%	x	x
O=C(NCc1cccnc1)c1cc(-c2cccs2)on1	1%	-23%	13µM*	-2%	u	67
COc1ccc2nc(SCC(O)c3cccc(Br)c3)[nH]c2c1 (centres undefined)	0%	-4%	u	9%	u	x
Cc1cc(-c2ccc(C)c(S(=O)(=O)NCc3cccs3)c2)on1	0%	-18%	12µM*	3%	15µM*	x
COc1ccc(Cn2c(=O)c3oc4ccccc4c3n(CC(=O)Nc3c(C)cccc3C)c2=O)cc1	0%	2%	7.3µM*	0%	5.8µM*	x
